The values below come from PubChem BioAssay (NCI).

About 83,000 compounds went through this panel and 20% of them were active in at least one assay; those are over-represented in the sample as a whole.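 Negative percent growth values reflect cell death: -40 means 40% of the cells present at the start died, and -100 means all died.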 Unmarked numbers belong to inactive results. Calls of active or inactive are those of the source. Rule for the calls: active = growth percent below 10; inactive = the rest.

Some test systems named below: HCT-15 colon; HT29 colon; SNB-75 CNS; SNB-19 CNS; U251 CNS; PC-3 prostate; SK-MEL-5 melanoma; UACC-62 melanoma; LOX IMVI melanoma; SK-MEL-28 melanoma.
Holding throughout (test): NCI-60 one-dose screen, 48 h (100 = growth as untreated, 0 = no growth, -100 = all killed)
Conditions in all cases: 10 µM unless noted

Take `COc1ccc(-c2[nH]c3ccccc3c2C=C(C#N)C#N)cc1`: the growth in the test on HCT-15 colon is 18%; with HT29 colon, 10.3%; with SNB-75 CNS it was 0.534% (active); in the test with SNB-19 CNS it was 67%; in the test with U251 CNS, 27.8%; in the test with PC-3 prostate, 19.1%. Moreover, the growth in the test with SK-MEL-5 melanoma was 2.62% (active); in the test with UACC-62 melanoma it was 15.2%; with LOX IMVI melanoma it was 31.4%; with SK-MEL-28 melanoma, 44.5%.
On to `C=C1C(=O)O[C@H]2[C@H]1CC/C(C=Nc1c(N)cc(F)cc1Br)=C\CC[C@@]1(C)O[C@@H]21`, for which the growth in the test on HCT-15 colon is 30.6%; in the test on HT29 colon, 36.4%; in the test on SNB-75 CNS it was 91.2%; in the test on SNB-19 CNS, 76.7%; with U251 CNS it was 87.3%; in the test on PC-3 prostate, 58.3%. Besides, the growth was 96.9% in the test on SK-MEL-5 melanoma, 90.1% with UACC-62 melanoma, 66.2% in the test on LOX IMVI melanoma and 80% with SK-MEL-28 melanoma.
For `CCOCc1nc2ccccc2c(=O)[nH]1`, the growth in the test with HCT-15 colon is 97.2%; in the test with HT29 colon, 95.9%; with SNB-75 CNS, 99.2%; in the test on SNB-19 CNS, 101%; in the test with U251 CNS, 102%; with PC-3 prostate, 95.2%. For the same compound, the growth was 104% in the test with SK-MEL-5 melanoma, 102% with UACC-62 melanoma, 99.8% in the test on LOX IMVI melanoma and 106% in the test with SK-MEL-28 melanoma.
Regarding `CC(=O)Nc1c(C(=O)Nc2ccccc2)sc2nc3c(cc12)C(OC(C)=O)CCC3` (stereo not given), the growth in the test with HCT-15 colon is 99.7%; in the test with HT29 colon, 104%; in the test on SNB-75 CNS, 88.2%; with SNB-19 CNS, 95.8%; in the test with U251 CNS it was 94.8%; with PC-3 prostate, 89%. Also, the growth was 82.5% in the test on SK-MEL-5 melanoma, 59% with UACC-62 melanoma, 92.2% in the test with LOX IMVI melanoma and 88.9% in the test with SK-MEL-28 melanoma.
`Cc1nccc2c3ccc(OCc4cn(-c5ccccc5)nn4)cc3n(CCCc3ccccc3)c12`: the growth is 56.9% in the test with HCT-15 colon; 38.5% in the test on HT29 colon; 73.8% in the test on SNB-75 CNS; 79.3% with SNB-19 CNS; 76.8% in the test on U251 CNS; 65.1% in the test on PC-3 prostate. For the same compound, the growth was 80.4% with SK-MEL-5 melanoma, 83.3% in the test on UACC-62 melanoma, 81.3% with LOX IMVI melanoma and 99% in the test on SK-MEL-28 melanoma.
As for `C=C(C)[C@@H]1CC[C@]2(C(=O)OCCCC[P+](c3ccccc3)(c3ccccc3)c3ccccc3)CC[C@]3(C)[C@H](CC[C@@H]4[C@@]5(C)CC[C@H](OC(=O)C(Cl)Cl)C(C)(C)[C@@H]5CC[C@]43C)[C@@H]12`, the growth is -8.59% (active) in the test with HCT-15 colon; 3% (active) in the test with HT29 colon; -46.6% (active) in the test on SNB-75 CNS; 11% in the test on SNB-19 CNS; -37.1% (active) with U251 CNS; -26.2% (active) in the test with PC-3 prostate. For the same compound, the growth is -99.4% (active) with SK-MEL-5 melanoma, -43.2% (active) with UACC-62 melanoma, -93.7% (active) in the test on LOX IMVI melanoma and -63.4% (active) in the test on SK-MEL-28 melanoma.
With `Cc1nn(-c2ccc(-c3ccc(OC(F)(F)F)cc3)cc2)c2nc(-c3ccccc3)nc(N)c12`, the growth with HCT-15 colon is 95.6%; in the test on HT29 colon, 90.2%; with SNB-75 CNS, 95%; in the test with SNB-19 CNS, 90.7%; in the test with U251 CNS, 85.5%; in the test with PC-3 prostate, 93.2%. In addition, the growth with SK-MEL-5 melanoma was 100%; in the test with UACC-62 melanoma, 99.9%; in the test on LOX IMVI melanoma it was 93.8%; in the test with SK-MEL-28 melanoma, 115%.
For the compound `CC1(c2ccccc2Cl)NC(=O)NC1=O` (stereo not given), the growth with HCT-15 colon is 99.2%; in the test with HT29 colon, 97.9%; in the test on SNB-75 CNS, 88.1%; in the test with SNB-19 CNS it was 97.8%; in the test with U251 CNS, 96.7%; in the test on PC-3 prostate, 91.2%. Also, the growth is 101% in the test on SK-MEL-5 melanoma, 95.5% with UACC-62 melanoma, 97.5% in the test on LOX IMVI melanoma and 105% in the test with SK-MEL-28 melanoma.
In the case of `CC(C)NS(=O)(=O)c1cccc(-c2ccc3c(=O)n(CCCN)c4c(c3c2)C(=O)c2ccccc2-4)c1`, the growth in the test on HCT-15 colon is 102%; with HT29 colon it was 89.6%; in the test on SNB-75 CNS, 82.3%; with SNB-19 CNS, 111%; with U251 CNS, 104%; in the test on PC-3 prostate it was 102%. For the same compound, the growth in the test on SK-MEL-5 melanoma was 98.8%; in the test with UACC-62 melanoma, 108%; in the test with LOX IMVI melanoma, 94.4%; in the test on SK-MEL-28 melanoma, 110%.
In the case of `c1ccc2nc(N3CCOCC3)c(N3CCCCC3)nc2c1`, the growth in the test with HCT-15 colon is 100%; in the test with HT29 colon it was 96.1%; in the test on SNB-75 CNS, 76.7%; with SNB-19 CNS, 93.9%; with U251 CNS, 96.9%; with PC-3 prostate, 90.8%. The growth is 96.8% in the test on SK-MEL-5 melanoma, 83.1% in the test with UACC-62 melanoma, 99.1% in the test with LOX IMVI melanoma and 109% in the test on SK-MEL-28 melanoma.
For the compound `C=C1C(=O)O[C@H]2[C@H]1CC/C(COC(=O)CCC(=O)OC/C1=C/CC[C@@]3(C)O[C@H]3[C@H]3OC(=O)C(=C)[C@@H]3CC1)=C\CC[C@@]1(C)O[C@@H]21`, the growth in the test with HCT-15 colon is 0.631% (active); in the test on HT29 colon it was 27.2%; in the test with SNB-75 CNS it was 76.5%; with SNB-19 CNS, 94.3%; in the test on U251 CNS it was 72.9%; in the test with PC-3 prostate it was 60%. Besides, the growth in the test with SK-MEL-5 melanoma is 61.4%; in the test on UACC-62 melanoma it was 13.2%; in the test with LOX IMVI melanoma, 26.2%; with SK-MEL-28 melanoma, 4.61% (active).
On to `COc1ccc2c(c1)/C(=C1\S/C(=N/c3nnc(C)s3)NC1=O)C(=O)N2Cc1ccc(Cl)cc1`, for which the growth was 28% with HCT-15 colon; 54.7% in the test on HT29 colon; 71% in the test with SNB-75 CNS; 35.7% in the test on SNB-19 CNS; 26% in the test on U251 CNS; 36.6% in the test with PC-3 prostate. Besides, the growth in the test with SK-MEL-5 melanoma was 30.9%; with UACC-62 melanoma, 32.8%; in the test on LOX IMVI melanoma, 39.4%; with SK-MEL-28 melanoma, 49.2%.
With `Cc1cc(Cl)cc(CN(Cc2ccccc2)Cc2c(O)ccc3ccccc23)c1O`, the growth was 108% in the test with HCT-15 colon; 98.5% in the test with HT29 colon; 94.5% in the test on SNB-75 CNS; 99.9% in the test with SNB-19 CNS; 98.5% in the test on U251 CNS; 88.5% with PC-3 prostate. For the same compound, the growth with SK-MEL-5 melanoma was 95.1%; in the test with UACC-62 melanoma, 89.3%; in the test on LOX IMVI melanoma it was 90.2%; with SK-MEL-28 melanoma it was 113%.
